Results from PubChem BioAssay.
Results filed as inconclusive are left out. The source made the active and inactive calls.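 How the source made its calls, unless noted: active means aptamer binding inhibition above 30%, about 3 SD of noise from non-fluorescent compounds; inactive means inhibition at or below 30%.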

Assays:
[1] = rapamycin-like changes in RPL19A-GFP expression – cell-based, S. cerevisiae, multiplex flow cytometry, primary screen (AID 1862; in the data active means percent of DMSO control GFP below about 86%;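 further: lower values mimic rapamycin by blocking the RPL19A rise seen in DMSO cells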); conditions: S. cerevisiae RPL19A-GFP strain, flow cytometry fluorescence, 3 h; at 10 µM; stronger effect = lower value
[2] = TOR pathway GLN3 branch reporter MEP2-GFP changes – S. cerevisiae, multiplex flow cytometry, primary screen (AID 1867;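 active means GFP response, as percent of the DMSO control, above the screen-wide mean plus 3 SD, about 139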;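 further: median GFP channel fluorescence of barcode-gated MEP2-GFP cells measured by flow cytometry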); conditions: S. cerevisiae MEP2-GFP strain, 3 h, at 10 µM, stronger effect = higher value, 100% means same as DMSO wells
[3] = TOR pathway RTG branch CIT2 reporter changes – S. cerevisiae, GFP fusion, multiplex flow cytometry, primary screen (AID 1870;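 active means percent response above a set limit, the screen-wide mean plus 3 SD, cut at about 130% in these data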;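 further: barcoded CIT2-GFP strain pooled with four other GFP strains with rapamycin as positive control; median GFP fluorescence per well over plate mean of DMSO wells so 100% = DMSO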); conditions: S. cerevisiae CIT2-GFP expression, 3 h, at 10 µM, stronger effect = higher value
[4] = TOR pathway LAP4-GFP level changes – S. cerevisiae, multiplex flow cytometry, primary screen (AID 1873;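 active means GFP signal, as percent of the solvent control, above the screen mean plus 3 SD, about 149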); conditions: S. cerevisiae LAP4-GFP expression, 3 h, at 10 µM, stronger effect = higher value
[5] = yeast AGP1-GFP level changes, GLN3 branch – cell-based, multiplex flow cytometry, S. cerevisiae, primary screen (AID 1887;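 active means GFP signal above the screen-wide mean plus 3 SD, that is over about 124.5% of the solvent control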;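 further: AGP1-GFP fusion strain of S. cerevisiae within a five-strain barcoded multiplex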); conditions: 3 h, at 10 µM, stronger effect = higher value
[6] = reduced mouse 2C T cell binding to pMHC/ICAM-1 vesicles – MLPCN validation set, flow cytometry, LFA-1/ICAM-1 modulator project, pilot screen (AID 2523;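 active means response below a set limit, under 55% cells CD8-positive and vesicle-bound, and CD8 cells' 90th-percentile brightness under 279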;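 on vesicle binding response: mean PE anti-B7-1 fluorescence of CD8+ cells relative to row control; 100% = QL9-loaded vesicles with DMSO vehicle in the same plate row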); conditions: 2C mouse CD8+ T cells, at 7 µM, stronger effect = lower value; double positive events: measured here: CD8+/vesicle+ event percentage
[7] = target: Integrin beta-1 (Homo sapiens) + Integrin alpha-4 (Homo sapiens) (UniProt P13612+P05556); assay: alpha4beta1 integrin LIBS antibody binding reduction – U937 cells, HUTS-21 mAb, flow cytometry, validation set, VLA-4 allosteric modulator project, pilot screen (AID 2674;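 active means inhibition above 50%, about 3 SD of the validation set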;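 further: antibody binding induced by the VLA-4 ligand LDV present at three times its Kd; 0% = LDV ligand with antibody and no compound and 100% = antibody without LDV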); conditions: HUTS-21 LIBS mAb binding, at 6.7 µM, stronger effect = higher value, binding induced by LDV ligand
[8] = calorie-restriction mimetic ROS inhibitors, yeast – validation compound set, pilot screen (AID 2706;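 active means superoxide response below 65% of plate, a cut near 3 SD across the whole screen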;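 further: yeast exposed to compound for one week at 30 degrees C before staining; 100% = mean of all compound wells on the same plate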); conditions: S. cerevisiae aging, superoxide DHE fluorescence; at 10 µM, stronger effect = lower value
[9] = target: Beta-adrenergic receptor kinase 1 (Homo sapiens) (UniProt P25098); assay: GRK2 binders displacing RNA aptamer, biochemical, validation, human GRK2, bead flow cytometry (AID 488806); conditions: bead-bound GRK2, FAM-aptamer displacement, at 10 µM, stronger effect = higher value
[10] = target: AP-2 complex subunit beta (Homo sapiens) (UniProt P63010); assay: beta-arrestin/AP2 interaction blockers – biochemical, validation set, GST-AP2 beads, flow cytometry, pilot screen (AID 504541;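 active means inhibition above 54%, about 3 SD of non-fluorescent compounds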;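 further: AP2 carries R879A mutation and is captured from E. coli lysate; bead-bound FITC arrestin peptide fluorescence measuring arrestin peptide binding to AP2; 0% = DMSO wells and 100% = excess unlabeled arrestin peptide control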); conditions: FITC arrestin peptide, at 10 µM, stronger effect = higher value, AP2 beta2 appendage fragment, R879A mutant
[11] = cytosolic pH regulators acting via V-ATPase – S. cerevisiae, pHLuorin, HTS validation (AID 504600; in the data active means response above about 15%;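 further: plate controls were DMSO for no effect and reference compound for full effect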); conditions: V-ATPase proton transport, at 10 µM, stronger effect = higher value
[12] = system: anti-desmoglein-3 scFv antibody binding to human DSG3; assay: blockers of pathogenic pemphigus antibody–desmoglein-3 binding – biochemical, validation compound set, bead-based, flow cytometry, pilot screen (AID 588368;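 active means binding below the plate cutoff, the plate median minus 3 SD, with a reading above zero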;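 further: signal is the median channel fluorescence of bead-bound GFP antibody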); conditions: Protein G beads, DSG3-Fc, scFv-GFP binding, at 10 µM, stronger effect = lower value
[13] = Nile Red efflux blockade in pump-expressing yeast – validation compound set, multiplex, phenotypic, pilot screen (AID 588506;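 active means efflux inhibition above 0.42, the validation set average plus 4 SD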;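 further: Nile Red retained in cells so higher fluorescence means more efflux inhibition; 0 = negative control wells and 1 = enniatin B 25 µM full block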); conditions: S. cerevisiae pump-expressing triplex, Nile Red efflux flow cytometry; at 10 µM; stronger effect = higher value; the pumps come from Candida albicans
[14] = target: ATP-binding cassette sub-family B member 6 (Homo sapiens) (UniProt Q9NP58); assay: blockers of ABCB6-driven porphyrin uptake – K562-ABCB6 cells, flow cytometry, validation set, pilot screen (AID 588550;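 active means inhibition above the screen-wide mean plus 3 SD, about 51%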;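 further: 0% = DMSO wells and 100% = benzethonium chloride 70 µM positive control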); conditions: K562-ABCB6 porphyrin accumulation, 1 h, at 10 µM, stronger effect = higher value
[15] = AML differentiation inducers, ER-HoxA9 marrow cells – cell-based, GFP/MAC1 double positive, flow cytometry, validation set, primary screen (AID 588685;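 active means differentiation response of at least 50%, scaled between solvent and reference control, from cells with both markers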;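 further: compound exposure lasts four days before antibody staining and flow analysis; 0% = DMSO wells and 100% = 5 µM fulvestrant positive control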); conditions: stronger effect = higher value, normalized: vehicle 0, fulvestrant 100

Sequence of Integrin beta-1 (Homo sapiens) + Integrin alpha-4 (Homo sapiens) (P05556 whole entry, looked up): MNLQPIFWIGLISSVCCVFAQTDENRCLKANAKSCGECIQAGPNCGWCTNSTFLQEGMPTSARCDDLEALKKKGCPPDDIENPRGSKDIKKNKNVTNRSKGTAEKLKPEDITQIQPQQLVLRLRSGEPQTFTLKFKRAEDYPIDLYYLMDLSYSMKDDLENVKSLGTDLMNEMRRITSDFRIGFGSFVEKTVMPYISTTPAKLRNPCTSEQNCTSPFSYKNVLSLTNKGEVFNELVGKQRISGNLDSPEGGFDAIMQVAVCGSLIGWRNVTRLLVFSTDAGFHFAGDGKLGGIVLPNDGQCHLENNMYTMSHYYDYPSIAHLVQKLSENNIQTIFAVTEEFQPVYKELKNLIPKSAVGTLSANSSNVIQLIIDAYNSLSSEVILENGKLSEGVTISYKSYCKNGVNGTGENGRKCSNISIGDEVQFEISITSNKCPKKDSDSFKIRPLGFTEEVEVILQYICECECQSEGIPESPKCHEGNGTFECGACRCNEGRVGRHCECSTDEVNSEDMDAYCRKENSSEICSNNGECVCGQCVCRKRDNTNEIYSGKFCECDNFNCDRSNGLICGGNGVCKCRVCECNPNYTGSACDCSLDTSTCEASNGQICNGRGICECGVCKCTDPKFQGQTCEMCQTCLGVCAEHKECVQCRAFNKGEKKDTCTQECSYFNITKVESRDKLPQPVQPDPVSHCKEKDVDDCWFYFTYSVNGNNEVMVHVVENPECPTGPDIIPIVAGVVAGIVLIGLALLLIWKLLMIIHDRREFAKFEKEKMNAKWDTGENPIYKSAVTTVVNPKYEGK
Sequence of Integrin beta-1 (Homo sapiens) + Integrin alpha-4 (Homo sapiens) (P13612 whole entry, looked up): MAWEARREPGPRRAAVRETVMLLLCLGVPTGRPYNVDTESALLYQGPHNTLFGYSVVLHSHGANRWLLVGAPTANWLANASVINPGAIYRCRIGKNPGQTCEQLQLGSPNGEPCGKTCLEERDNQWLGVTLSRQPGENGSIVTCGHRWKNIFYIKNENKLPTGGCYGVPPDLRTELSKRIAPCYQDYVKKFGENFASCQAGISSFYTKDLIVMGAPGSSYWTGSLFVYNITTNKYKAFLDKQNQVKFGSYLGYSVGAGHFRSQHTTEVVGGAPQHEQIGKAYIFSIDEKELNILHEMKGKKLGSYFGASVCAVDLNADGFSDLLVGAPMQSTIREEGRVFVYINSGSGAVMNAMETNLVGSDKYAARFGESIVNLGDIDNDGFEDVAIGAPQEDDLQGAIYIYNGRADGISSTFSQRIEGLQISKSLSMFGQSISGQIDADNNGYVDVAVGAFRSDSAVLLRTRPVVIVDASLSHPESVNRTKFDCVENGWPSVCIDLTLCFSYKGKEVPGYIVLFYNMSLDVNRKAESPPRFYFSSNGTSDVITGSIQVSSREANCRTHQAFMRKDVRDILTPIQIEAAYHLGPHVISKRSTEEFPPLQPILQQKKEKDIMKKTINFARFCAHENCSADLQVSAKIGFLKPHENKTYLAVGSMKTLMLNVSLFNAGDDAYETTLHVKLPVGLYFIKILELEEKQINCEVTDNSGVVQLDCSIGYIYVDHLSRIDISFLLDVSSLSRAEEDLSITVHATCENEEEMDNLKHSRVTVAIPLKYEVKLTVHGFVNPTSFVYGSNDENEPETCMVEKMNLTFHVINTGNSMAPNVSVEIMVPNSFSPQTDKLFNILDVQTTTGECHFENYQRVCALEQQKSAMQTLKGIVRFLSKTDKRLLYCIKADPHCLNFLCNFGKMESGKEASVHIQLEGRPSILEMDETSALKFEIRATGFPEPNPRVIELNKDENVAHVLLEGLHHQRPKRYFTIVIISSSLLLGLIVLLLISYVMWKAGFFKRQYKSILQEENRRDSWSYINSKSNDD
Sequence of Beta-adrenergic receptor kinase 1 (Homo sapiens) (P25098 whole entry, looked up, the tested form may be a part): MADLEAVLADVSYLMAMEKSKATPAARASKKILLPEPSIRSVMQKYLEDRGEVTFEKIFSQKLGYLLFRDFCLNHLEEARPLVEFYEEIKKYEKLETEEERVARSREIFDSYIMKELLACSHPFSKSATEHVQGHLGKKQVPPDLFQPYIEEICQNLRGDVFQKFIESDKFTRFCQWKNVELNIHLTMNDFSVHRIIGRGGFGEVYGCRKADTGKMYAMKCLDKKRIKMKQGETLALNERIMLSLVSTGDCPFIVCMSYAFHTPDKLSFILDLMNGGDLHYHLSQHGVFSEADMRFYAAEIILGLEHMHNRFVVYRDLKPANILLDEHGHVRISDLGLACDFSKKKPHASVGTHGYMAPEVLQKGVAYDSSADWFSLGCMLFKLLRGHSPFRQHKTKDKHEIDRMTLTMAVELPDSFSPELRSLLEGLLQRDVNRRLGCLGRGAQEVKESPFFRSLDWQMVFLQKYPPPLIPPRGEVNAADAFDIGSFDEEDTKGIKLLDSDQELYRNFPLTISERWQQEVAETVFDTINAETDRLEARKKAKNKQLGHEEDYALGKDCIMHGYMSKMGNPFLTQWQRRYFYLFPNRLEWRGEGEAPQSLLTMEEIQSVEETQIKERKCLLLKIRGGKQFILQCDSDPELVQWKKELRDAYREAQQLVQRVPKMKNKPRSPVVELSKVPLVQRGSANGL
Sequence of AP-2 complex subunit beta (Homo sapiens) (P63010 whole entry, looked up, the tested form may be a part, one chain of several): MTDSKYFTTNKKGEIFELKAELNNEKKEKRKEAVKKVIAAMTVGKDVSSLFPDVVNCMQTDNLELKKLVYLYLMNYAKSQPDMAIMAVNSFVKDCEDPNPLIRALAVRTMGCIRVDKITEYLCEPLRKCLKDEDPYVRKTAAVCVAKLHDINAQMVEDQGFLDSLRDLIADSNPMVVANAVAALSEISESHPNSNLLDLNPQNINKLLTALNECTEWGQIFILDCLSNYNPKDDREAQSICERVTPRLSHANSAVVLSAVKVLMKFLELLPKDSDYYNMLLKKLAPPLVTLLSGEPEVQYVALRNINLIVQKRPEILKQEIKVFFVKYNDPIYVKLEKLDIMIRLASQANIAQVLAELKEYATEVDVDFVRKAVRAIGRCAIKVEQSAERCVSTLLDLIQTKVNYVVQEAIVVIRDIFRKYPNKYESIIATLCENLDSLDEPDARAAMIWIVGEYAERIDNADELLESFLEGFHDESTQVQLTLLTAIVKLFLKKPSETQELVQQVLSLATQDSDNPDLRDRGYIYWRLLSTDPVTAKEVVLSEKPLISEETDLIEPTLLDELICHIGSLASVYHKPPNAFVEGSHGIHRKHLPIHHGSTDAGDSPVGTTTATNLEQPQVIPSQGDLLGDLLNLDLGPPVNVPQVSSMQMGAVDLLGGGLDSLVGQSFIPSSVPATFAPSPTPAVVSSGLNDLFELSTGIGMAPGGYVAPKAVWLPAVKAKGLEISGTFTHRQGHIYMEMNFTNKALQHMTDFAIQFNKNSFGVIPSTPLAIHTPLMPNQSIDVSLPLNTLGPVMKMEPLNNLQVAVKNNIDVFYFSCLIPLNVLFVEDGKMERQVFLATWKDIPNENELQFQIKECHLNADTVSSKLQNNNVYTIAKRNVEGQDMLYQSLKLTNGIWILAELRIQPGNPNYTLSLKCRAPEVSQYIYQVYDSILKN
Sequence of ATP-binding cassette sub-family B member 6 (Homo sapiens) (Q9NP58 whole entry, looked up): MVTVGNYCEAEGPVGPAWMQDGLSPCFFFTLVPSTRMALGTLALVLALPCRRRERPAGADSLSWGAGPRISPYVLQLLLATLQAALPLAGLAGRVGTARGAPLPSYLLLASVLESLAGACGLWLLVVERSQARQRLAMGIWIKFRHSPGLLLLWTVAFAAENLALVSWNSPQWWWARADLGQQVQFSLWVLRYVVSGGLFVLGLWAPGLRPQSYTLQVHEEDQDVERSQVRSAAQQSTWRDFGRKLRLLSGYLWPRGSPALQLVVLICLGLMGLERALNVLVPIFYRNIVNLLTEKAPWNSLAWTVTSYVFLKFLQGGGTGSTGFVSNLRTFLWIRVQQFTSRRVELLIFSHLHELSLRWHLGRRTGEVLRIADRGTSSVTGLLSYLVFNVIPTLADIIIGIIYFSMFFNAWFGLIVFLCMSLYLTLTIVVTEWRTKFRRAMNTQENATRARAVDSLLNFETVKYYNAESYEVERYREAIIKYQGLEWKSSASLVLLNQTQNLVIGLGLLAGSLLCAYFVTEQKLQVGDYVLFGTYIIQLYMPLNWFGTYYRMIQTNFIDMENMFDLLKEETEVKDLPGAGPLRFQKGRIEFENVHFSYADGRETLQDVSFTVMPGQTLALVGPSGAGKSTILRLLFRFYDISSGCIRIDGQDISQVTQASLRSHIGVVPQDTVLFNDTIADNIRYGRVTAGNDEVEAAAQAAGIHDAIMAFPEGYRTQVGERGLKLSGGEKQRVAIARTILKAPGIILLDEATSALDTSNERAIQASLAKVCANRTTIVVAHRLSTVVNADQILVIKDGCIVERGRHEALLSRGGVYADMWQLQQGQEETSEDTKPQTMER

## CCCC1O[C@@H]2C[C@H]3[C@@H]4CCC5=CC(=O)C=C[C@]5(C)[C@H]4[C@@H](O)C[C@]3(C)[C@]2(C(=O)CO)O1 (stereo not given in full)
[1]
  percent of DMSO control GFP: 100% (inactive)
[2]
  GFP response vs DMSO: 108% (inactive)
[3]
  percent response of DMSO control: 108% (inactive)
[4]
  GFP response vs DMSO: 100% (inactive)
[5]
  GFP response, % of DMSO: 106% (inactive)
[6]
  double positive events: 58.8%
  vesicle binding response: 217% (inactive)
[7]
  inhibition: 4.42% (inactive)
[8]
  superoxide response (% of plate): 103% (inactive)
[9]
  aptamer binding inhibition: 4% (inactive)
[10]
  inhibition: 42.5% (inactive)
[11]
  response: -0.18% (inactive)
[12]
  binding (% of control): 104% (inactive)
[13]
  efflux inhibition (fraction of control): 0.1 (inactive)
[14]
  inhibition: 0% (inactive)
[15]
  differentiation response: 6.26% (inactive)

## CCOC(=O)C(=O)Nc1ccc(Oc2ccccc2)cc1
[1]
  percent of DMSO control GFP: 96.8% (inactive)
[2]
  GFP response vs DMSO: 105% (inactive)
[3]
  percent response of DMSO control: 101% (inactive)
[4]
  GFP response vs DMSO: 106% (inactive)
[5]
  GFP response, % of DMSO: 97.8% (inactive)
[6]
  double positive events: 61.7%
  vesicle binding response: 101% (inactive)
[7]
  inhibition: 18.4% (inactive)
[8]
  superoxide response (% of plate): 101% (inactive)
[9]
  aptamer binding inhibition: 3% (inactive)
[10]
  inhibition: 9.79% (inactive)
[11]
  response: 1.03% (inactive)
[12]
  binding (% of control): 105% (inactive)
[13]
  efflux inhibition (fraction of control): -0.05 (inactive)
[14]
  inhibition: 4% (inactive)
[15]
  differentiation response: -26% (inactive)

## COc1ccc(-c2cc3cc(OC)c(OC)cc3c(C)n2)cc1
[1]
  percent of DMSO control GFP: 103% (inactive)
[2]
  GFP response vs DMSO: 105% (inactive)
[3]
  percent response of DMSO control: 102% (inactive)
[4]
  GFP response vs DMSO: 90.3% (inactive)
[5]
  GFP response, % of DMSO: 90.7% (inactive)
[6]
  double positive events: 53.2%
  vesicle binding response: 149% (inactive)
[7]
  inhibition: 5.36% (inactive)
[8]
  superoxide response (% of plate): 96% (inactive)
[9]
  aptamer binding inhibition: 6% (inactive)
[10]
  inhibition: 1.41% (inactive)
[11]
  response: 1.33% (inactive)
[12]
  binding (% of control): 106% (inactive)
[13]
  efflux inhibition (fraction of control): -0.09 (inactive)
[14]
  inhibition: -2% (inactive)
[15]
  differentiation response: -8.27% (inactive)

## Cc1ccccc1-c1coc2cc(O)ccc2c1=O
[1]
  percent of DMSO control GFP: 98.5% (inactive)
[2]
  GFP response vs DMSO: 96.9% (inactive)
[3]
  percent response of DMSO control: 90% (inactive)
[4]
  GFP response vs DMSO: 116% (inactive)
[5]
  GFP response, % of DMSO: 97.3% (inactive)
[6]
  double positive events: 60.2%
  vesicle binding response: 187% (inactive)
[7]
  inhibition: -21.7% (inactive)
[8]
  superoxide response (% of plate): 89.2% (inactive)
[9]
  aptamer binding inhibition: 4% (inactive)
[10]
  inhibition: 30.2% (inactive)
[11]
  response: 0.4% (inactive)
[12]
  binding (% of control): 99.1% (inactive)
[13]
  efflux inhibition (fraction of control): -0.05 (inactive)
[14]
  inhibition: 8% (inactive)
[15]
  differentiation response: -14.7% (inactive)

## Cn1c(=O)oc2cc(S(=O)(=O)N3CCc4ccccc4C3)ccc21
[1]
  percent of DMSO control GFP: 101% (inactive)
[2]
  GFP response vs DMSO: 98.9% (inactive)
[3]
  percent response of DMSO control: 102% (inactive)
[4]
  GFP response vs DMSO: 89.3% (inactive)
[5]
  GFP response, % of DMSO: 97.8% (inactive)
[6]
  double positive events: 58.4%
  vesicle binding response: 165% (inactive)
[7]
  inhibition: 15.6% (inactive)
[8]
  superoxide response (% of plate): 95.2% (inactive)
[9]
  aptamer binding inhibition: 2% (inactive)
[10]
  inhibition: 7.43% (inactive)
[11]
  response: 2.89% (inactive)
[12]
  binding (% of control): 98.3% (inactive)
[13]
  efflux inhibition (fraction of control): -0.05 (inactive)
[14]
  inhibition: 10% (inactive)
[15]
  differentiation response: 9.49% (inactive)

## O=C1OCCN1/N=C/c1ccc([N+](=O)[O-])o1
[1]
  percent of DMSO control GFP: 103% (inactive)
[2]
  GFP response vs DMSO: 103% (inactive)
[3]
  percent response of DMSO control: 109% (inactive)
[4]
  GFP response vs DMSO: 111% (inactive)
[5]
  GFP response, % of DMSO: 102% (inactive)
[6]
  double positive events: 48.6%
  vesicle binding response: 157% (inactive)
[7]
  inhibition: 3.49% (inactive)
[8]
  superoxide response (% of plate): 124% (inactive)
[9]
  aptamer binding inhibition: -2% (inactive)
[10]
  inhibition: 3.09% (inactive)
[11]
  response: 8.6% (inactive)
[12]
  binding (% of control): 104% (inactive)
[13]
  efflux inhibition (fraction of control): 0.06 (inactive)
[14]
  inhibition: 4% (inactive)
[15]
  differentiation response: -16.4% (inactive)

## CO/N=C(\C(=O)N[C@@H]1C(=O)N2C(C(=O)O)=C(COC(C)=O)CS[C@H]12)c1csc(N)n1 (stereo in doubt)
[1]
  percent of DMSO control GFP: 95.8% (inactive)
[2]
  GFP response vs DMSO: 99.9% (inactive)
[3]
  percent response of DMSO control: 94.9% (inactive)
[4]
  GFP response vs DMSO: 90.3% (inactive)
[5]
  GFP response, % of DMSO: 93.4% (inactive)
[6]
  double positive events: 61.1%
  vesicle binding response: 224% (inactive)
[7]
  inhibition: 5.36% (inactive)
[8]
  superoxide response (% of plate): 93.9% (inactive)
[9]
  aptamer binding inhibition: 3% (inactive)
[10]
  inhibition: 2.47% (inactive)
[11]
  response: -3.75% (inactive)
[12]
  binding (% of control): 97.5% (inactive)
[13]
  efflux inhibition (fraction of control): -0.09 (inactive)
[14]
  inhibition: 11% (inactive)
[15]
  differentiation response: 6.26% (inactive)

## CC1(C)c2ccccc2N2CC(=O)N(CC(N)=O)C21C (stereo not given)
[1]
  percent of DMSO control GFP: 103% (inactive)
[2]
  GFP response vs DMSO: 99.9% (inactive)
[3]
  percent response of DMSO control: 103% (inactive)
[4]
  GFP response vs DMSO: 109% (inactive)
[5]
  GFP response, % of DMSO: 105% (inactive)
[6]
  double positive events: 61.8%
  vesicle binding response: 243% (inactive)
[7]
  inhibition: -5.84% (inactive)
[8]
  superoxide response (% of plate): 108% (inactive)
[9]
  aptamer binding inhibition: 3% (inactive)
[10]
  inhibition: -1.94% (inactive)
[11]
  response: 3.96% (inactive)
[12]
  binding (% of control): 97.8% (inactive)
[13]
  efflux inhibition (fraction of control): -0.35 (inactive)
[14]
  inhibition: 11% (inactive)
[15]
  differentiation response: -21.2% (inactive)

## COC(=O)c1cc(OC)c(OC)c(OC)c1[N+](=O)[O-]
[1]
  percent of DMSO control GFP: 103% (inactive)
[2]
  GFP response vs DMSO: 97.9% (inactive)
[3]
  percent response of DMSO control: 107% (inactive)
[4]
  GFP response vs DMSO: 108% (inactive)
[5]
  GFP response, % of DMSO: 105% (inactive)
[6]
  double positive events: 58.1%
  vesicle binding response: 186% (inactive)
[7]
  inhibition: -0.24% (inactive)
[8]
  superoxide response (% of plate): 107% (inactive)
[9]
  aptamer binding inhibition: 4% (inactive)
[10]
  inhibition: -11.6% (inactive)
[11]
  response: 39.5% (active)
[12]
  binding (% of control): 99% (inactive)
[13]
  efflux inhibition (fraction of control): 0.14 (inactive)
[14]
  inhibition: 3% (inactive)
[15]
  differentiation response: -21.2% (inactive)

## O=C(O)CC(O)C(=O)O (stereo not given)
[1]
  percent of DMSO control GFP: 101% (inactive)
[2]
  GFP response vs DMSO: 106% (inactive)
[3]
  percent response of DMSO control: 103% (inactive)
[4]
  GFP response vs DMSO: 104% (inactive)
[5]
  GFP response, % of DMSO: 99.6% (inactive)
[6]
  double positive events: 62.1%
  vesicle binding response: 146% (inactive)
[7]
  inhibition: 10.9% (inactive)
[8]
  superoxide response (% of plate): 95.8% (inactive)
[9]
  aptamer binding inhibition: 3% (inactive)
[10]
  inhibition: 1.04% (inactive)
[11]
  response: -1.46% (inactive)
[12]
  binding (% of control): 99.3% (inactive)
[13]
  efflux inhibition (fraction of control): 0.1 (inactive)
[14]
  inhibition: 14% (inactive)
[15]
  differentiation response: 1.41% (inactive)
